What all share (assay): NCI-60 one-dose screen, 48 h (100 = growth as untreated, 0 = no growth, -100 = all killed)
Settings in all cases: 10 µM unless noted

Experiment [1] relates to EKVX NSCLC.
Experiment [2] concerns SN12C renal.
The subject of experiment [3] is UO-31 renal.
Experiment [4] deals with TK-10 renal.
Experiment [5] relates to ACHN renal.
Experiment [6] has as its system CAKI-1 renal.
Experiment [7] has as its system A498 renal.
Experiment [8] relates to CCRF-CEM leukemia.
In experiment [9] the test system is MOLT-4 leukemia.
The subject of experiment [10] is SR leukemia.
Experiment [11] concerns RPMI-8226 leukemia.
Experiment [12] has as its system OVCAR-8 ovarian.
Experiment [13] concerns OVCAR-5 ovarian.
Experiment [14] has as its system OVCAR-4 ovarian.
Experiment [15] has as its system SK-OV-3 ovarian.
In experiment [16] the test system is IGROV1 ovarian.
Experiment [17] has as its system OVCAR-3 ovarian.
Experiment [18] has as its system HS 578T breast.
The test system of experiment [19] is NCI/ADR-RES ovarian.
Experiment [20] deals with SK-MEL-2 melanoma.

Structures are written as SMILES. Compounds without any hit were thinned out: in the full panel of roughly 83,000, 20% have a hit.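 Treatment: one concentration, 48 hours, 96-well format. Scoring: percent growth, with anything below 10 considered active.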 A number with no mark means an inactive call. Activity calls are given as the source filed them.

Regarding `CN(C)c1ccc2cc(-c3ccc(Cl)c(Cl)c3)c(N)nc2c1`, the growth in experiment [1] is 26.3%; in experiment [2] it was 40.9%; in experiment [3], 33.2%; in experiment [4], 27.9%; in experiment [5] it was 52.3%; in [6], 39.5%. The growth in [7] was 40.9%; in experiment [8], 58%; in experiment [9], 31%; in experiment [10] it was -29% (active); in experiment [11], 13.3%; in experiment [12], 21%. In addition, the growth in [13] was 55.4%; in experiment [14], 9.09% (active); in experiment [15], 60.4%; in experiment [16], 42%; in [17] it was 31%; in [18], 62.4%. The growth in [19] was 15.9%.

Take `CCCCCOC(=O)c1ccc(NC(=O)CNCC(C)C)cc1`: the growth in experiment [20] was 103%; in experiment [2], 94%; in [3], 66.5%; in [4] it was 98.5%; in experiment [7], 71.8%; in [8], 74.3%. For the same compound, the growth in experiment [9] is 86.5%; in [10] it was 82.2%; in experiment [11], 73.1%; in [12] it was 96.1%; in experiment [13], 98.9%; in experiment [14], 101%. The growth in [15] is 95.4%; in experiment [16], 93.4%; in experiment [17], 101%; in [18], 96.9%; in experiment [19] it was 101%.

For `O=C(Nc1ccc(N2CCCCC2)c(Cl)c1)c1ccc(Br)o1`, the growth is 91.9% in experiment [20]; 51.5% in [3]; 102% in experiment [4]; 64.3% in experiment [5]; 94.8% in [6]; 102% in experiment [7]. For the same compound, the growth in experiment [8] is 74.9%; in experiment [9] it was 75.4%; in experiment [10] it was 40.8%; in experiment [11], 55.7%; in [12], 59%; in experiment [13] it was 114%. The growth in experiment [14] is 73%; in experiment [15], 107%; in experiment [17] it was 43.6%; in [18] it was 72.8%; in experiment [19], 68%.

As for `N=C(N)c1ccc(-c2ccc(-c3ccc(Cl)c(Cl)c3)o2)nc1`, the growth is 108% in experiment [20]; -72.8% (active) in [2]; -92% (active) in experiment [3]; 116% in experiment [4]; -86.9% (active) in [5]; 87.1% in experiment [6]. Besides, the growth in experiment [8] was 2.34% (active); in experiment [9], 9.85% (active); in experiment [10] it was 1.79% (active); in [12], -16.1% (active); in [13], 39%; in experiment [14] it was -68.4% (active). Moreover, the growth is 22.3% in [16], -80.8% (active) in experiment [17], 94.8% in experiment [18] and 32.2% in experiment [19].

Regarding `COC(=O)CNC(=O)C(=O)c1c(O)c(O)c(C(C)C)c2cc(C)c(-c3c(C)cc4c(C(C)C)c(O)c(O)c(C(=O)C(=O)NCC(=O)OC)c4c3O)c(O)c12`, the growth was 5.91% (active) in experiment [1]; 32.9% in [2]; 1.7% (active) in [3]; 22.6% in experiment [4]; 3.33% (active) in experiment [5]; 51.4% in experiment [6]. For the same compound, the growth in experiment [7] was 27.6%; in [8], 24.4%; in experiment [9], 15.7%; in [10], 15%; in experiment [11], 20.4%; in experiment [12], 13%. The growth in experiment [13] was 30.4%; in experiment [14], -5.2% (active); in experiment [15], 6.72% (active); in experiment [16] it was 21.1%; in experiment [17] it was 18%; in experiment [18], 20.2%. Besides, the growth in experiment [19] is 20.9%.

`O=C1NCC(=O)N(Cc2ccco2)[C@H]1Cc1ccccc1`: the growth in [1] is 89.2%; in experiment [2], 98.1%; in experiment [3], 99.8%; in [4], 85.5%; in experiment [5], 105%; in experiment [6], 97.4%. The growth in experiment [7] is 52.9%; in experiment [8], 103%; in [9], 102%; in experiment [10], 92.6%; in experiment [11], 104%; in [12], 105%. The growth in experiment [13] was 106%; in experiment [14], 103%; in experiment [15] it was 96.7%; in experiment [16], 109%; in experiment [17], 110%; in [18] it was 89%. In [19], the growth was 104%.

As for `CCOC(=O)c1sc2ccc(NCc3nc[nH]c3C)cc2c1NC(=O)c1cc(OC)c(OC)c(OC)c1`, the growth is 84.1% in experiment [20]; 87.5% in experiment [2]; 70.4% in experiment [3]; 150% in [4]; 96% in experiment [6]; 101% in [7]. In addition, the growth in [8] was 52.2%; in [9], 88.2%; in [10] it was 10.4%; in [11], 80.1%; in experiment [13], 96.7%; in experiment [14] it was 74%. Further, the growth is 98.1% in [15]; 89.5% in [16]; 94% in [17]; 99.2% in experiment [18]; 91.7% in experiment [19].

Regarding `COC1=CC(c2ccc[nH]2)=N/C1=C\c1[nH]c(C)c(C(=O)OCCn2cc(CCC[C@@H]3Cc4cc(O)ccc4C4CC[C@]5(C)[C@@H](O)CC[C@H]5C43)nn2)c1C` (some centres undefined), the growth in experiment [20] was 122%; in [3] it was 44.7%; in [4], 96.9%; in [5] it was 66.5%; in experiment [6] it was 46.4%; in [7], 49.6%. Moreover, the growth in experiment [8] is 36.8%; in experiment [9] it was 62.1%; in experiment [10], 23.8%; in [12], 96.3%; in experiment [13], 88.9%; in experiment [15] it was 92.4%. Further, the growth was 95.7% in experiment [16], 85.5% in experiment [17], 65.1% in experiment [18] and 83.2% in experiment [19].

Consider `Nc1ccn(C2OC(F)(CO)C(O)C2F)c(=O)n1` (centres undefined), for which the growth in experiment [1] was 81.4%; in experiment [2], 36.4%; in [3], 10.7%; in [4], 75.8%; in [5], 2.4% (active); in experiment [6], 35.6%. Moreover, the growth is 50.2% in experiment [7]; 25% in [8]; 18.8% in experiment [9]; 90.4% in [10]; 106% in experiment [11]; 22.4% in [12]. The growth in [13] was 97.4%; in experiment [14], 73.2%; in [15] it was 33.4%; in [16] it was 49.8%; in experiment [17] it was 66.8%; in [18], 78.8%. Besides, in experiment [19], the growth is 18.4%.

Source of the values: PubChem BioAssay (NCI).
